This is a sample that favours compounds with a hit; in the whole collection about 18% have one here.
CtBP-E1A blk: CtBP/E1A binding inhibition; AlphaScreen GST-E1A/His-CtBP binding, 1536-well; hits give low values; activity change, % (test concentration not listed); 0.49% of 340,000 active; in the data active = activity change below about -65%; inconclusive = mostly about -30% to -63%
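GST-E1A and His-tagged CtBP (125 nM each as 5X stock) were preincubated with pin-transferred compound for 2 h at 37 °C in the dark, then glutathione donor and nickel acceptor beads were added for 1 h before AlphaScreen reading.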
DT40 TDP1 CPT: growth inhibition of DT40 Tdp1-/-;hTDP1 cells with camptothecin (screen for TDP1 inhibitors); 12% of 420,000 active; Potency, µM (titrated, usually from 46.2 µM), inactives show at the highest dose activity change, negative = growth inhibition, usual class: inhibitors; chicken DT40 Tdp1-/-;hTDP1 cells + 20 nM CPT, ATP luminescence, 48 h; also: potency is read from the fitted curve at half-maximal effect; nearly all actives have a fitted effect of over 55% in size
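Cell growth measured by CellTiter-Glo luminescence after a minimum 48 h, 37 C compound exposure with 20 nM CPT in Tdp1-knockout DT40 cells stably expressing hTDP1, seeded 400/well; qHTS titration format.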
TDP1 inh: inhibitors of human tyrosyl-DNA phosphodiesterase TDP1; Q9NUW8; recombinant TDP1, AlphaScreen DNA substrate cleavage; Potency, µM (doses to about 130 µM), without a hit: at the top dose activity change, negative = inhibition, usual class: inhibitors; 0.28% of 350,000 active; AID 485290; also: potency is read from the fitted curve at half-maximal effect; nearly all actives have a fitted effect of over 40% in size
Target sequence (Q9NUW8 whole entry, looked up): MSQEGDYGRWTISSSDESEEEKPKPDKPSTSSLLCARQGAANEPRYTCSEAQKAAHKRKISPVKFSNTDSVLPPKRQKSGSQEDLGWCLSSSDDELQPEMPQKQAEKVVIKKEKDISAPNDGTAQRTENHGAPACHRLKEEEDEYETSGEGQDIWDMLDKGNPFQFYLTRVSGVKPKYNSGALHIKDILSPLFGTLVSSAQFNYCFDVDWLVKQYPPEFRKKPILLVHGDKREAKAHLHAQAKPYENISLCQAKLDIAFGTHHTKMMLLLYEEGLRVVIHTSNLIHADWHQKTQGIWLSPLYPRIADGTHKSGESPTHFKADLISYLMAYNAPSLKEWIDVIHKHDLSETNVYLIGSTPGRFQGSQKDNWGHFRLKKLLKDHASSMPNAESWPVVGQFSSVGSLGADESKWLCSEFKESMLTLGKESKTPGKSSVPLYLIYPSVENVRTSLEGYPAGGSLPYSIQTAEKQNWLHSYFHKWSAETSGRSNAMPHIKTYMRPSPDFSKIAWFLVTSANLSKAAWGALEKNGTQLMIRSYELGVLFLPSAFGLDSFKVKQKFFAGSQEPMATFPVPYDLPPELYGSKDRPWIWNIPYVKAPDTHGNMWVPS
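AlphaScreen read-out: signal falls as enzyme removes the 3' tyrosine-FITC from a 5'-biotinylated DNA oligo (15 nM, 5 min, RT). Enzyme was E. coli-made recombinant Tdp1 at 1 nM, exposed to compound for 15 min beforehand; beads 10 ug/ml, 10 min.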
IL1B secr inh: inflammasome signaling inhibition, IL-1 beta readout; THP-1 LPS/ATP IL-1B secretion, AlphaLISA, 16 h; hits give low values; activity change, % at 57.5 µM; 4.7% of 360,000 active; in the data active = activity change below about -50%; inconclusive = mostly about -30% to -49%
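Secreted IL-1B measured by AlphaLISA bead assay after 16 h compound exposure of THP-1 cells; compounds (final up to 57.5 uM) added 1 h before LPS (250 ng/mL) and ATP (1.25 mM) stimulation; lower signal means less secretion.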
DT40 TDP1 no CPT: qHTS for Inhibitors of human tyrosyl-DNA phosphodiesterase 1 (TDP1): qHTS in cells in absence of CPT. Potency, µM (highest dose often 46.2 µM), inactives show at the top dose activity change, negative = growth inhibition, usual class: inhibitors. DT40 Tdp1-/- hTDP1 cells, no CPT, ATP luminescence, 48 h. 15% of 420,000 active. AID 686978, 2013; also: potency is read from the fitted curve at half-maximal effect; nearly all actives have a fitted effect of over 55% in size
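Chicken DT40 Tdp1-/- cells complemented with human TDP1, screened without camptothecin (DMSO vehicle only), 400 cells/well. Compounds pin-transferred, cells incubated at 37 °C for at least 48 hr. Growth read as ATP-dependent luminescence (CellTiter-Glo, 30 min at RT).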
Six1-Eya2 inh: Six1/Eya2 interaction inhibition. AlphaScreen GST-Six1/His-Eya2 binding, biochemical; hits give low values. activity change, % (concentration not given with the values). 0.56% of 360,000 active; in the data active = activity change below about -65%; inconclusive = mostly about -30% to -63%
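AlphaScreen with GST-Six1 and His-Eya2 (5X mix: 250 nM and 500 nM), glutathione donor and nickel acceptor beads; buffer 50 mM Tris pH 8.0, 300 mM NaCl, 1 mM TCEP; 1 h at 37 C in the dark.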
* marks the source's active call; other numbers are inactive results; [ ] = remark or other dose. Unless noted, calls follow the shape of the dose curve; as a rule, active = well fitted curve in the direction sought with a large enough effect; inconclusive = small, poorly fitted or top-dose-only effect, or another doubt; inactive = no such curve, though single readings can be large; an effect the other way counts as inactive or inconclusive. % is scaled to controls: 0 for no effect and ±100 for the full control effect.

For CCc1ccccc1NC(=O)N1CCc2ccccc2C1 the results were CtBP-E1A blk 4, DT40 TDP1 CPT 20%, TDP1 inh 3%, IL1B secr inh -20, DT40 TDP1 no CPT 19% and Six1-Eya2 inh 1.
Screening COC(=O)c1ccccc1NS(=O)(=O)c1ccc2c(c1)oc(=O)n2C returned CtBP-E1A blk 3, DT40 TDP1 CPT inconclusive, IL1B secr inh 12, DT40 TDP1 no CPT inconclusive and Six1-Eya2 inh 3.
CCOC(=O)C1(C)CCCN(C(=O)c2ccccc2)C1 (centres undefined) was read as CtBP-E1A blk -2, DT40 TDP1 CPT inconclusive, IL1B secr inh -3, DT40 TDP1 no CPT -7% and Six1-Eya2 inh -9.
`CC(C)COc1ccc(CSCCNC(=S)Nc2ccccc2)cc1` gave CtBP-E1A blk 5, DT40 TDP1 CPT inconclusive, TDP1 inh 0%, IL1B secr inh -9, DT40 TDP1 no CPT 15µM* and Six1-Eya2 inh -21.
Screening COc1ccc(NC(=O)c2ccc(COCC(F)(F)F)cc2)cc1OC returned CtBP-E1A blk -9, DT40 TDP1 CPT 2%, TDP1 inh 6%, IL1B secr inh 0, DT40 TDP1 no CPT inconclusive and Six1-Eya2 inh 7.
For CCCCC(=O)NC(NC(=S)N1CCCCCC1)C(Cl)(Cl)Cl (centres undefined) the results were CtBP-E1A blk 9, DT40 TDP1 CPT 13µM*, TDP1 inh 0%, IL1B secr inh -5, DT40 TDP1 no CPT 13µM* and Six1-Eya2 inh 10.
O=C(NCCN1CCOCC1)c1cc(-c2ccc(Br)cc2)on1 was read as CtBP-E1A blk 18, DT40 TDP1 CPT -28%, TDP1 inh 5%, IL1B secr inh 6, DT40 TDP1 no CPT -5% and Six1-Eya2 inh 3.
Screening C[C@H](CO)N1C[C@H](C)[C@@H](CN(C)C(=O)NC2CCCCC2)Oc2ncc(Br)cc2C1=O returned CtBP-E1A blk -4, DT40 TDP1 CPT -13%, IL1B secr inh 25, DT40 TDP1 no CPT -24% and Six1-Eya2 inh -3.
`Nc1nc2ccc(C(=O)N3CCCCC3)cc2s1` gave CtBP-E1A blk inconclusive, DT40 TDP1 CPT 12%, IL1B secr inh 16, DT40 TDP1 no CPT 10% and Six1-Eya2 inh inconclusive.
Screening CC(=O)OC1CC2C(C)(C)C(O)CCC2(C)C2CC[C@]3(C)C(=CC(=O)OC3c3ccoc3)C12C (some centres undefined) returned DT40 TDP1 CPT -21%, TDP1 inh 12%[56.1 µM] and DT40 TDP1 no CPT -27%.
CC(C)N(C)S(=O)(=O)c1ccc(NC(=O)C2=COCCO2)cc1 was read as CtBP-E1A blk -12, DT40 TDP1 CPT -17%, TDP1 inh 1%, IL1B secr inh -3, DT40 TDP1 no CPT 8% and Six1-Eya2 inh 0.
`C=CCn1c(C)cc(C(=O)CN2NS(=O)(=O)c3ccccc3C2=O)c1C` gave DT40 TDP1 CPT 4.6µM*, TDP1 inh 7%, IL1B secr inh 88, DT40 TDP1 no CPT 3.7µM* and Six1-Eya2 inh 1.
O=C(CCc1nnc(CCCCc2ccccc2)o1)N1CCCC(O)C1 (centres undefined) was read as CtBP-E1A blk 12, DT40 TDP1 CPT -3%, TDP1 inh -1%, IL1B secr inh 0, DT40 TDP1 no CPT 16% and Six1-Eya2 inh 6.
O=C(C1CCCN1S(=O)(=O)c1ccc(Cl)c(Cl)c1)N1CCCCC1 (centres undefined) was read as CtBP-E1A blk -12, DT40 TDP1 CPT 18µM*, TDP1 inh 1%, IL1B secr inh 7, DT40 TDP1 no CPT 16µM* and Six1-Eya2 inh 1.
O=C(O)CNS(=O)(=O)c1ccc2c(c1)CCCC2 was read as CtBP-E1A blk -1, DT40 TDP1 CPT 0%, TDP1 inh 50µM*, IL1B secr inh 21, DT40 TDP1 no CPT -6% and Six1-Eya2 inh 4.
Cc1[nH]c2ccccc2c1C1(O)C(=O)N(C(C)C)c2ccccc21 (centres undefined) was read as CtBP-E1A blk -17, DT40 TDP1 CPT -7%, TDP1 inh -2%, IL1B secr inh 33, DT40 TDP1 no CPT -5% and Six1-Eya2 inh -6.
Screening COCCn1c(SCC(=O)Nc2cccc(F)c2)nc2c([nH]c3ccccc32)c1=O returned CtBP-E1A blk 4, DT40 TDP1 CPT -23%, TDP1 inh 0%, IL1B secr inh inactive, DT40 TDP1 no CPT -15% and Six1-Eya2 inh -1.
CCn1cc(/C=C(\NC(=O)c2ccccc2OC)C(=O)N2CCN(C)CC2)c2ccccc21 was read as CtBP-E1A blk 0, DT40 TDP1 CPT -18%, TDP1 inh 6%, IL1B secr inh -11, DT40 TDP1 no CPT -14% and Six1-Eya2 inh -1.
`O=C(COc1cccc2ccccc12)N1c2ccccc2CCc2ccccc21` gave CtBP-E1A blk -13, DT40 TDP1 CPT inconclusive, TDP1 inh 3%, IL1B secr inh inconclusive, DT40 TDP1 no CPT 18µM* and Six1-Eya2 inh -8.
COC(=O)c1ccc(-n2c(C)cc(C(=O)CCl)c2C)cc1 was read as CtBP-E1A blk 0, DT40 TDP1 CPT 2.9µM*, TDP1 inh 8%, IL1B secr inh -99*, DT40 TDP1 no CPT 2.6µM* and Six1-Eya2 inh 0.
Screening Cc1ccc(-c2cn3c(n2)sc2cc(C(=O)NC4CCCc5ccccc54)ccc23)cc1 (centres undefined) returned DT40 TDP1 CPT 13µM*, TDP1 inh 4% and DT40 TDP1 no CPT 13µM*.
For NS(=O)(=O)c1ccc(NC(=S)NCc2ccc(Cl)cc2)cc1 the results were CtBP-E1A blk -1, DT40 TDP1 CPT inconclusive, TDP1 inh 1%, IL1B secr inh 5, DT40 TDP1 no CPT inconclusive and Six1-Eya2 inh -3.
`COc1ccccc1N(CC(=O)NCc1ccco1)S(=O)(=O)c1ccc(C)cc1` gave CtBP-E1A blk -1, DT40 TDP1 CPT -21%, IL1B secr inh -85*, DT40 TDP1 no CPT -2% and Six1-Eya2 inh 0.
Screening O=C(Cc1cccc(NC(=O)C2CCCN(C(=O)CCc3ccccc3)C2)c1)Nc1ccc(C(=O)N2CCCCC2)cc1 (centres undefined) returned CtBP-E1A blk -1, DT40 TDP1 CPT 29µM*, IL1B secr inh -108*, DT40 TDP1 no CPT 23µM* and Six1-Eya2 inh 2.
Screening Cc1onc(-c2ccccc2Cl)c1C(=O)NNC(=O)c1nn(C)cc1Cl returned CtBP-E1A blk 6, DT40 TDP1 CPT 7%, TDP1 inh -3%, IL1B secr inh -8, DT40 TDP1 no CPT 0% and Six1-Eya2 inh -1.
Screening Cc1scc(C(=O)N/N=C/c2ccc([N+](=O)[O-])o2)c1C returned TDP1 inh 2%.
Screening CC(=O)c1ccc(NC(=O)CSc2ccc3nnc(CCNS(=O)(=O)c4ccc(C)cc4)n3n2)cc1 returned DT40 TDP1 CPT -28%, TDP1 inh 5% and DT40 TDP1 no CPT inconclusive.

Compound activity: PubChem BioAssay, National Center for Advancing Translational Sciences (NCATS)
